Records with an inconclusive call do not appear. The source made the active and inactive calls. Unless noted, calls follow the shape of the dose curve; as a rule, active = well fitted inhibition curve with a large enough effect; inconclusive = small, poorly fitted or top-dose-only effect; inactive = flat fitted curve, though single readings scatter.
Key:
[1] = Drug repurposing screens with cells derived from glioblastoma tumor samples (AID 1345199); settings: GBM patient neurospheres viability, ATP luminescence, 48 h; also: nearly all actives have a fitted effect of over 40% in size; also: potency is read from the fitted curve at half-maximal effect; as to activity, negative = cell killing: % is scaled to controls: 0 for no effect and ±100 for the full control effect
Summary of the method: (§1)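 Primary testing used CD133+ neurospheres from four GBM patients, seven concentrations, 48 h exposure and ATP-based viability; confirmation added three slower-growing patient lines.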

[2] = tested on: astro; assay: as above; settings: viability, ATP luminescence, 48 h; series mostly up to 45.9 µM
Summary of the method: as §1

[3] = qHTS assay for small molecule activators of the human pregnane X receptor (PXR) signaling pathway (AID 720659; call rule not given here; also: 0% is about no effect); settings: DPX-2 HepG2 CYP3A4-luciferase, 24 h; series mostly up to 92.3 µM
[4] = at 45.9 µM (top of the series), tumour line B
[5] = at 45.9 µM (top of the series), tumour line D
[6] = at 46.1 µM (top of the series), tumour line C
[7] = at 20 µM (top of the series), tumour line C
[8] = at 21.2 µM (top of the series), tumour line B
[9] = at 21.2 µM (top of the series), tumour line D
[10] = at 21.3 µM (top of the series), tumour line A

CC12CCC(C[N+](C)(CCC[N+](C)(C)C)C1)C2(C)C (centres undefined)
inactive: activity, negative = cell killing [1, 4] -11.8% | activity, negative = cell killing [1, 5] -25.7% | activity, negative = cell killing [1, 6] 21.9% | Potency [2]

NC(=O)OCC(O)COc1ccc(Cl)cc1 (centres undefined)
inactive: activity, negative = cell killing [1, 7] 0.2% | activity, negative = cell killing [1, 8] -15.4% | activity, negative = cell killing [1, 9] -22.6% | Potency [2]

O=P(O)(O)OP(=O)(O)O
inactive: activity, negative = cell killing [1, 4] -12.9% | activity, negative = cell killing [1, 5] -11% | activity, negative = cell killing [1, 6] -5.23% | Potency [2]

CC(C)(C)NCC(O)c1ccc(O)c(CO)n1 (centres undefined)
inactive: activity, negative = cell killing [1, 4] -4.38% | activity, negative = cell killing [1, 5] 7.95% | activity, negative = cell killing [1, 6] -15% | Potency [2]

O=C(O)C1=C(CSc2nnnn2CS(=O)(=O)O)CS[C@@H]2[C@H](NC(=O)[C@H](O)c3ccccc3)C(=O)N12
inactive: activity, negative = cell killing [1, 4] -15.2% | activity, negative = cell killing [1, 5] -23.3% | activity, negative = cell killing [1, 6] -17.1% | Potency [2]

CCc1cn([C@H]2C[C@H](O)[C@@H](CO)O2)c(=O)[nH]c1=O
inactive: activity, negative = cell killing [1, 4] -28.6% | activity, negative = cell killing [1, 5] -5.04% | activity, negative = cell killing ([1]; at 46 µM (top of the series), tumour line A) -8.93% | Potency [2]

CCN(CC)CCOC(=O)c1cccnc1
inactive: activity, negative = cell killing [1, 4] -9.24% | activity, negative = cell killing [1, 5] 9.6% | activity, negative = cell killing [1, 6] -9.84% | Potency [2]

CCCCCCCCCCCC(=O)OC[C@@H](O)C1OC[C@H](O)[C@H]1O (some centres undefined)
inactive: activity, negative = cell killing [1, 4] -6.52% | activity, negative = cell killing [1, 5] -10.2% | activity, negative = cell killing [1, 6] -22.6% | Potency [2]

CO/N=C(\C(=O)N[C@@H]1C(=O)N2C(C(=O)[O-])=C(C[n+]3ccc(N)n3CCO)CS[C@H]12)c1csc(N)n1
inactive: activity, negative = cell killing [1, 4] -6.9% | activity, negative = cell killing [1, 5] -6.66% | activity, negative = cell killing [1, 6] -25.8% | Potency [2]

COc1c(O[C@@H]2O[C@H](CO)[C@@H](O)[C@H](O)[C@H]2O)cc2c(c1OC)-c1ccc(SC)c(=O)cc1[C@@H](NC(C)=O)CC2
inactive: activity, negative = cell killing [1, 8] -28.7% | activity, negative = cell killing [1, 9] -5.86% | activity, negative = cell killing [1, 10] -6.81% | Potency [2]

S=C1SCN(Cc2ccccc2)CN1Cc1ccccc1
inactive: activity, negative = cell killing [1, 5] -15% | activity, negative = cell killing [1, 6] -9.54% | Potency [2]
active: Potency ([1]; tumour line A) 11.2 µM

O=C(O)c1ccc(OCCn2ccnc2)cc1
inactive: activity, negative = cell killing [1, 4] -11.4% | activity, negative = cell killing [1, 5] -25.4% | activity, negative = cell killing [1, 6] -11.9% | Potency [2]

CC(C)Cc1ccc([C@@H](C)C(=O)NS(C)(=O)=O)cc1
inactive: activity, negative = cell killing [1, 4] -10.5% | activity, negative = cell killing [1, 5] -14.1% | activity, negative = cell killing [1, 6] -23.4% | Potency [2]

Oc1cc(O)cc(O)c1
inactive: activity, negative = cell killing [1, 4] -4.88% | activity, negative = cell killing [1, 5] -12.8% | activity, negative = cell killing [1, 6] -10.5% | Potency [2]

O=C[C@H](O)[C@@H](O)[C@@H](O)[C@H](O)CO
inactive: activity, negative = cell killing [1, 4] -11.6% | activity, negative = cell killing [1, 5] 0.16% | activity, negative = cell killing [1, 6] 10.2% | Potency [2]

NC(=O)c1cc[n+](CC2=C(C(=O)O)N3C(=O)[C@@H](NC(=O)C(c4ccccc4)S(=O)(=O)[O-])[C@H]3SC2)cc1 (some centres undefined)
inactive: activity, negative = cell killing [1, 7] 7.27% | activity, negative = cell killing [1, 8] -0.0366% | activity, negative = cell killing [1, 9] -7.97% | Potency [2]

C=CC1=C(C(=O)O)N2C(=O)[C@@H](NC(=O)/C(=N/OCC(=O)O)c3csc(N)n3)[C@H]2SC1 (stereo in doubt)
inactive: activity, negative = cell killing [1, 7] 2.81% | activity, negative = cell killing [1, 8] -6.13% | activity, negative = cell killing [1, 9] -19.8% | Potency [2]

CCSc1ccc2c(c1)N(CCCN1CCN(C)CC1)c1ccccc1S2
active: Potency ([1]; tumour line A) 6.31 µM
inactive: activity, negative = cell killing [1, 7] -10.8% | activity, negative = cell killing [1, 8] -0.856% | Potency [2]

C=Cc1ccc(S(=O)(=O)O)cc1
inactive: activity, negative = cell killing [1, 4] -6.14% | activity, negative = cell killing [1, 5] -2.96% | Potency [2]

CCCCCCCCCCCCCCCCCCOCC(COP(=O)([O-])OCC[N+](C)(C)C)OC (centres undefined)
active: Potency ([1]; tumour line A) 35.5 µM
inactive: activity, negative = cell killing [1, 5] -24.7% | activity, negative = cell killing [1, 6] -1.43% | Potency [2]

OCCN1CCN(CC/C=C2/c3ccccc3Sc3ccc(Cl)cc32)CC1
inactive: activity, negative = cell killing [1, 8] -19.4% | activity, negative = cell killing [1, 9] -24.9% | Potency [2]

CC(CCc1ccc(O)cc1)NCC(O)c1ccc(O)cc1 (centres undefined)
inactive: activity, negative = cell killing [1, 4] 1.78% | activity, negative = cell killing [1, 5] 4.34% | activity, negative = cell killing [1, 6] 2.7% | Potency [2]

CCOc1ccc(S(=O)(=O)O)c2cccnc12
inactive: activity, negative = cell killing [1, 4] -12% | activity, negative = cell killing [1, 5] -2.86% | activity, negative = cell killing [1, 6] -26.7% | Potency [2]

[O-][N+](=Nc1ccccc1)c1ccccc1
inactive: activity, negative = cell killing [1, 4] -12.7% | activity, negative = cell killing [1, 5] -9.27% | activity, negative = cell killing [1, 6] -6.88% | Potency [2] | outcome [3]

CN[C@@H]1[C@@H](O)[C@@H](O[C@@H]2[C@@H](O)[C@H](OC3OC(CN)=CCC3N)[C@@H](N)C[C@H]2N)OC[C@]1(C)O (some centres undefined)
inactive: activity, negative = cell killing [1, 7] 5.74% | activity, negative = cell killing [1, 8] -6.65% | activity, negative = cell killing [1, 10] -25.4% | Potency [2]

Source: PubChem BioAssay (NCATS)
